Laboratory results as given in PMC9911399, “Two distinct binding modes provide the RNA-binding protein RbFox with extraordinary sequence specificity”.
Numbering of substitutions follows the chain as printed; changes in the protein carry UniProt numbers. Over roughly 16,000 sequences, “ka relative to ugcaugu” has its median near 0.0091; the highest 2% begin near 0.032. What follows is part of a selection rich in the highest values, with near analogues and random picks from the rest.

T1: RBFOX1 RRM (Homo sapiens, UniProt Q9NWB1 109-208)
T1 sequence: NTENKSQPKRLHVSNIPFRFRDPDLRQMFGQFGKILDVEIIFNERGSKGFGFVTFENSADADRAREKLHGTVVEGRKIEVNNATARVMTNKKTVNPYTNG

B1: UCAAUCC (DNA:RNA)
RNA: GGGAGACCGGAAUUCAGAUUGUCCUCAAUCCUUAAAUCCCGUCGUAGCCACCA
DNA 1: CAATCTGAATTCCGGTCTCCC
DNA 2: TGGTGGCTACGACGGGATT
B2: UAUUGCC (DNA:RNA)
RNA: B1 RNA with C26A, A27U, A28U, U29G
DNA 1: CAATCTGAATTCCGGTCTCCC
DNA 2: TGGTGGCTACGACGGGATT
B3: UGUUAGC (DNA:RNA)
RNA: B1 RNA with C26G, A27U, A28U, U29A, C30G
DNA 1: CAATCTGAATTCCGGTCTCCC
DNA 2: TGGTGGCTACGACGGGATT
B4: GACUGAA (DNA:RNA)
RNA: GGGAGACCGGAAUUCAGAUUGUCCGACUGAAUUAAAUCCCGUCGUAGCCACCA
DNA 1: CAATCTGAATTCCGGTCTCCC
DNA 2: TGGTGGCTACGACGGGATT
B5: UUCAGCC (DNA:RNA)
RNA: B1 RNA with C26U, A27C, U29G
DNA 1: CAATCTGAATTCCGGTCTCCC
DNA 2: TGGTGGCTACGACGGGATT
B6: ACCUUCG (DNA:RNA)
RNA: B1 RNA with U25A, A27C, A28U, C31G
DNA 1: CAATCTGAATTCCGGTCTCCC
DNA 2: TGGTGGCTACGACGGGATT
B7: ACCUAAG (DNA:RNA)
RNA: B4 RNA with G25A, A26C, G29A, A31G
DNA 1: CAATCTGAATTCCGGTCTCCC
DNA 2: TGGTGGCTACGACGGGATT
B8: UUACAAU (DNA:RNA)
RNA: B1 RNA with C26U, A28C, U29A, C30A, C31U
DNA 1: CAATCTGAATTCCGGTCTCCC
DNA 2: TGGTGGCTACGACGGGATT
B9: GAUUGAC (DNA:RNA)
RNA: B4 RNA with C27U, A31C
DNA 1: CAATCTGAATTCCGGTCTCCC
DNA 2: TGGTGGCTACGACGGGATT
B10: UAGUCCU (DNA:RNA)
RNA: B4 RNA with G25U, C27G, G29C, A30C, A31U
DNA 1: CAATCTGAATTCCGGTCTCCC
DNA 2: TGGTGGCTACGACGGGATT
B11: GUACGUA (DNA:RNA)
RNA: B4 RNA with A26U, C27A, U28C, A30U
DNA 1: CAATCTGAATTCCGGTCTCCC
DNA 2: TGGTGGCTACGACGGGATT
B12: CUUUCCU (DNA:RNA)
RNA: B4 RNA with G25C, A26U, C27U, G29C, A30C, A31U
DNA 1: CAATCTGAATTCCGGTCTCCC
DNA 2: TGGTGGCTACGACGGGATT
B13: UGCUCGA (DNA:RNA)
RNA: B4 RNA with G25U, A26G, G29C, A30G
DNA 1: CAATCTGAATTCCGGTCTCCC
DNA 2: TGGTGGCTACGACGGGATT
B14: GGCUCGA (DNA:RNA)
RNA: B4 RNA with A26G, G29C, A30G
DNA 1: CAATCTGAATTCCGGTCTCCC
DNA 2: TGGTGGCTACGACGGGATT
B15: CGGCUCG (DNA:RNA)
RNA: B1 RNA with U25C, C26G, A27G, A28C, C31G
DNA 1: CAATCTGAATTCCGGTCTCCC
DNA 2: TGGTGGCTACGACGGGATT
B16: UCCUCGA (DNA:RNA)
RNA: B4 RNA with G25U, A26C, G29C, A30G
DNA 1: CAATCTGAATTCCGGTCTCCC
DNA 2: TGGTGGCTACGACGGGATT
B17: UGCUCGG (DNA:RNA)
RNA: B4 RNA with G25U, A26G, G29C, A30G, A31G
DNA 1: CAATCTGAATTCCGGTCTCCC
DNA 2: TGGTGGCTACGACGGGATT
B18: CGCUCGG (DNA:RNA)
RNA: B4 RNA with G25C, A26G, G29C, A30G, A31G
DNA 1: CAATCTGAATTCCGGTCTCCC
DNA 2: TGGTGGCTACGACGGGATT
B19: GUCUCGA (DNA:RNA)
RNA: B4 RNA with A26U, G29C, A30G
DNA 1: CAATCTGAATTCCGGTCTCCC
DNA 2: TGGTGGCTACGACGGGATT
B20: UCGUCGG (DNA:RNA)
RNA: B1 RNA with A27G, A28U, U29C, C30G, C31G
DNA 1: CAATCTGAATTCCGGTCTCCC
DNA 2: TGGTGGCTACGACGGGATT
B21: UCGUCGA (DNA:RNA)
RNA: B4 RNA with G25U, A26C, C27G, G29C, A30G
DNA 1: CAATCTGAATTCCGGTCTCCC
DNA 2: TGGTGGCTACGACGGGATT
B22: ACAGCUC (DNA:RNA)
RNA: B1 RNA with U25A, A28G, U29C, C30U
DNA 1: CAATCTGAATTCCGGTCTCCC
DNA 2: TGGTGGCTACGACGGGATT
B23: CUAUCUG (DNA:RNA)
RNA: B4 RNA with G25C, A26U, C27A, G29C, A30U, A31G
DNA 1: CAATCTGAATTCCGGTCTCCC
DNA 2: TGGTGGCTACGACGGGATT
B24: UAAGCGA (DNA:RNA)
RNA: B4 RNA with G25U, C27A, U28G, G29C, A30G
DNA 1: CAATCTGAATTCCGGTCTCCC
DNA 2: TGGTGGCTACGACGGGATT
B25: GGUCAGA (DNA:RNA)
RNA: B4 RNA with A26G, C27U, U28C, G29A, A30G
DNA 1: CAATCTGAATTCCGGTCTCCC
DNA 2: TGGTGGCTACGACGGGATT
B26: CAUUUGG (DNA:RNA)
RNA: B4 RNA with G25C, C27U, G29U, A30G, A31G
DNA 1: CAATCTGAATTCCGGTCTCCC
DNA 2: TGGTGGCTACGACGGGATT
B27: GACUAUC (DNA:RNA)
RNA: B4 RNA with G29A, A30U, A31C
DNA 1: CAATCTGAATTCCGGTCTCCC
DNA 2: TGGTGGCTACGACGGGATT
B28: AAAGUAC (DNA:RNA)
RNA: B1 RNA with U25A, C26A, A28G, C30A
DNA 1: CAATCTGAATTCCGGTCTCCC
DNA 2: TGGTGGCTACGACGGGATT
B29: AAAACUA (DNA:RNA)
RNA: B4 RNA with G25A, C27A, U28A, G29C, A30U
DNA 1: CAATCTGAATTCCGGTCTCCC
DNA 2: TGGTGGCTACGACGGGATT
B30: GAUCUCU (DNA:RNA)
RNA: B4 RNA with C27U, U28C, G29U, A30C, A31U
DNA 1: CAATCTGAATTCCGGTCTCCC
DNA 2: TGGTGGCTACGACGGGATT
B31: UUAAGUU (DNA:RNA)
RNA: B1 RNA with C26U, U29G, C30U, C31U
DNA 1: CAATCTGAATTCCGGTCTCCC
DNA 2: TGGTGGCTACGACGGGATT

These binders were tested against T1, RBFOX1 RRM (assay: EMSA; HiTS-Eq, 1 nM pool, 10 min; buffer printed only for the single-RNA assays: 10 mM Tris pH 7.5, 150 mM NaCl, 3.4 mM EDTA, 0.001% NP-40, 30 C). Details: tags: His6 N-terminal (pET28a); label: 5' 32P.
How it was run: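 A pool of RNA with 7 randomized nucleotides, 5′-radiolabelled and with DNA-annealed flanks, was equilibrated at 1 nM for 10 min in 50 µL with purified RbFox RRM, wild type or mutant, across increasing protein concentrations. Free RNA was separated by 8% native PAGE, excised, reverse-transcribed, barcoded by PCR and sequenced. Relative association constants were obtained from read-count changes of each RNA species versus the control reaction and normalised to the cognate motif.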

Row | Binder | binding signal
1 | B1 | 0.00161 KA relative to UGCAUGU
2 | B2 | 0.012 KA relative to UGCAUGU
3 | B3 | 0.0176 KA relative to UGCAUGU
4 | B4 | 0.0274 KA relative to UGCAUGU
5 | B5 | 0.0103 KA relative to UGCAUGU
6 | B6 | 0.00839 KA relative to UGCAUGU
7 | B7 | 0.00359 KA relative to UGCAUGU
8 | B8 | 0.00107 KA relative to UGCAUGU
9 | B9 | 0.0228 KA relative to UGCAUGU
10 | B10 | 0.00776 KA relative to UGCAUGU
11 | B11 | 0.0085 KA relative to UGCAUGU
12 | B12 | 0.0054 KA relative to UGCAUGU
13 | B13 | 0.0363 KA relative to UGCAUGU
14 | B14 | 0.033 KA relative to UGCAUGU
15 | B15 | 0.0112 KA relative to UGCAUGU
16 | B16 | 0.00976 KA relative to UGCAUGU

Row | Binder | binding signal
17 | B17 | 0.0361 KA relative to UGCAUGU
18 | B18 | 0.0166 KA relative to UGCAUGU
19 | B19 | 0.0166 KA relative to UGCAUGU
20 | B20 | 0.0171 KA relative to UGCAUGU
21 | B21 | 0.014 KA relative to UGCAUGU
22 | B22 | 0.00303 KA relative to UGCAUGU
23 | B23 | 0.00983 KA relative to UGCAUGU
24 | B24 | 0.0108 KA relative to UGCAUGU
25 | B25 | 0.00171 KA relative to UGCAUGU
26 | B26 | 0.014 KA relative to UGCAUGU
27 | B27 | 0.00429 KA relative to UGCAUGU
28 | B28 | 0.00371 KA relative to UGCAUGU
29 | B29 | 0.00178 KA relative to UGCAUGU
30 | B30 | 0.0194 KA relative to UGCAUGU
31 | B31 | 0.0109 KA relative to UGCAUGU
